# In the library only some 0.92% were active in any assay of this set; here they are far more common.
# L3MBTL1 inh: L3MBTL1 (human) inhibition; hit rate 0.66% among 230,000; AID 485360; Potency, µM (highest dose often 57.1 µM), most hits filed as inhibitors; Q9Y468; AlphaScreen L3MBTL1–H3K9me1 peptide binding; note: nearly all actives have a fitted effect of over 60% in size
#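 Read-out is AlphaScreen signal from streptavidin donor and nickel chelate acceptor beads (10 ug/mL final each) bridging L3MBTL1 (50 nM) and biotinylated K9-monomethylated H3(1-15) peptide (75 nM), after 30 min compound exposure at room temperature.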
# BLM inh: blocks DNA unwinding by human BLM helicase; hit rate 0.2% among 350,000; P54132; AID 2528; Potency, µM (top dose mostly 56.1 µM), most hits filed as inhibitors; recombinant BLM DNA unwinding, fluorescence dequenching; note: nearly all actives have a fitted effect of over 35% in size
# APEX1 inh: inhibitors of human APE1 endonuclease; P27695; recombinant APE1, TAMRA/BHQ-2 abasic DNA cleavage fluorescence; Potency, µM (doses to about 65.8 µM), actives largely listed as inhibitors; hit rate 0.35% among 350,000; note: nearly all actives have a fitted effect of over 55% in size
# Target sequence (P27695 whole entry, looked up): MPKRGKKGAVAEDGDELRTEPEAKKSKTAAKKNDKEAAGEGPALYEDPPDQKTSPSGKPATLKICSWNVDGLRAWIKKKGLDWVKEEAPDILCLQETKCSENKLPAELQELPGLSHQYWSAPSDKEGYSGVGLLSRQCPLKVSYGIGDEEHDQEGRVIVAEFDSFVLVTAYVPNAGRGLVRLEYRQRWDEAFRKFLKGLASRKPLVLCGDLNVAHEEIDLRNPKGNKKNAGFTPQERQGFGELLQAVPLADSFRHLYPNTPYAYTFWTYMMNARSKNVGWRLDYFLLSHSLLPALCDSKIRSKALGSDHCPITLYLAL
#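 0.75 nM APE1 + cpd, 15 min RT; start w/ 50 nM TAMRA/BHQ-2 THF-abasic dsDNA; kinetic fluor 525/598 nm ×3 reads @60 s; Δ(read3−read1); normalized to DMSO and NSC13755 control wells.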
# RECQ1 inh-1: blocks DNA unwinding by human RECQ1. RECQ1 DNA unwinding, red fluorescence kinetic read. AID 2549. P46063. Potency, µM (series often up to 57.3 µM), most hits filed as inhibitors. hit rate 0.54% among 240,000; note: nearly all actives have a fitted effect of over 30% in size
#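 RECQ1T1 50 nM; forked duplex (20 bp + 30-nt ss tails) 200 nM, ATP 2 mM final; pH 8.0, 2 mM MgCl2, 2.5 ug/ml poly(dI-dC); 15 min compound preincubation; discontinuous kinetic read over 2 h at RT.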
# WRN helicase inh: WRN helicase (human) inhibition; Q14191; WRN helicase unwinding, fluorescent forked duplex, kinetic; Potency, µM (series often up to 114 µM), most hits filed as inhibitors; hit rate 0.46% among 360,000; AID 651768; note: nearly all actives have a fitted effect of over 55% in size
#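 Kinetic red-fluorescence monitoring (525/598 nm) tracks WRN helicase activity after 100 nM fluorophore-quencher forked duplex and 2 mM ATP are added to 20 nM enzyme pretreated 15 min at room temperature with compound.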
# RECQ1 inh conf: confirmation of human RECQ1 helicase inhibitors | shares compounds with RECQ1 inh-1 | hit rate 28% among 610 | Potency, µM (top dose mostly 229 µM), most hits filed as inhibitors | RECQ1 helicase DNA unwinding, fluorescence; note: nearly all actives have a fitted effect of over 45% in size
# RECQ1 ADP FP: displaces ADP in a fluorescence polarization counter-screen for RECQ1 hits; AID 2711; shares compounds with RECQ1 inh-1; hit rate 27% among 530; Potency, µM (series often up to 228 µM), hits mostly inhibitors; ADP fluorescence polarization displacement counterscreen; note: nearly all actives have a fitted effect of over 45% in size
# RECQ1 inh-2: confirmation of human RECQ1 helicase inhibitors; shares compounds with RECQ1 inh-1; recombinant RECQ1 DNA unwinding, red fluorescence; Potency, µM (titrated, usually from 119 µM), usual class: inhibitors; hit rate 15% among 1,100; AID 504841; note: nearly all actives have a fitted effect of over 50% in size
# A number is an active result; – = inactive; ? = inconclusive; · = not tested or not shown; [ ] = remark or other dose. Calls come from the whole dose curve; as a rule, active = well fitted curve in the direction sought with a large enough effect; inconclusive = small, poorly fitted or top-dose-only effect, or another doubt; inactive = no such curve, though single readings can be large; an effect the other way counts as inactive or inconclusive.
SMILES,L3MBTL1 inh,BLM inh,APEX1 inh,RECQ1 inh-1,WRN helicase inh,RECQ1 inh-2,others
COc1cc(NC(=O)CSc2nc3ccccc3cc2C)c(C(=O)O)cc1OC,–,–,–,–,–,·,RECQ1 inh conf=–;RECQ1 ADP FP=?
Oc1[nH]c2ccccc2c1N=Nc1ccccn1,·,·,·,·,–,·,
CCCCCc1c2c(cc(O)c1C(=O)O)OC(=O)c1c(cc(OC)cc1C(=O)CCCC)O2,–,–,–,?,?,?,
Cc1ccc(Cn2c(CN3CCC(C(=O)NCCc4ccccc4)CC3)cc3ccccc32)cc1,·,–,·,·,·,·,
O=C(O)c1c(Cl)c(Cl)c(Cl)c(Cl)c1-c1c2cc(I)c(=O)c(I)c-2oc2c(I)c(O)c(I)cc12,·,14.1µM,14.1µM,14.1µM,·,·,RECQ1 inh conf=44.7µM;RECQ1 ADP FP=0.891µM
Cc1cccc(CNc2cc(-c3ccoc3)ncn2)c1,·,–,–,?,·,–,
O=C(/C=C/c1ccco1)N1CCN(S(=O)(=O)c2ccccc2)CC1,?,·,?,·,–,·,
CCCCCc1c2c(cc(O)c1C(=O)O)OC(=O)c1cc(C(=O)CCCC)c(OC)cc1O2,–,–,?,12.6µM,?,?,
O=C(O)CCCC(=O)N1CCc2cc(S(=O)(=O)NCc3ccc(F)cc3)ccc21,·,–,–,–,–,·,RECQ1 inh conf=–;RECQ1 ADP FP=–
COC(=O)c1ccc(C(NC(=O)OCc2ccccc2)/C(=C/[C@@H](C)C(=O)NCc2ccc(OC)c(OC)c2)c2cccnc2)cc1 (stereo partly specified),·,–,–,–,·,·,
C/C(CCN1CCCCc2nc(C)c(C)cc21)=N\OC[C@@H](C)[C@H](OCc1ccccc1)C(C)C,·,–[12.4 µM],?,–[11.5 µM],·,·,
Cc1nn(-c2ccccc2)c2nc(C3CC3)cc(C(=O)Nc3ccccc3F)c12,·,–,·,·,·,·,
CCOCC,·,–,–,–,·,·,
COc1ccc2nc(NC(=O)C3CCCN(S(=O)(=O)c4cccc5nsnc45)C3)sc2c1 (stereo unspecified),–,–,–,–,–,·,RECQ1 inh conf=–;RECQ1 ADP FP=–
CCCCn1cc[n+](C)c1,·,–,–,–,·,·,
COc1ccc2nc(NC(=O)c3cccc(S(=O)(=O)N4CCOCC4)c3)sc2c1,–,–,–,–,–,·,
Nc1cc2c(cc1[N+](=O)[O-])OCCO2,–,–,–,–,–,·,
CC(C)(C)OC(=O)C[C@H]1C/C=C\C[C@@H](CC(=O)NCCO)C(=O)N2CCC[C@H]2COC1=O,–,·,–,·,–,·,
CCC(C)NC(=O)c1cc(-c2ccc(OC)cc2)on1 (stereo unspecified),·,–,–,–,–,·,
CCOC(=O)CC(=O)CSc1nc2sc(C)cc2c(=O)n1Cc1ccco1,·,–,–,–,–,·,
C#CCN1C(=O)S/C(=C/C=C/c2ccc(N(C)C)cc2)C1=O,?,?,?,25µM,35µM,18µM,
COc1cc(/C=C2/SC(=Nc3ccc(O)cc3)NC2=O)cc(OC)c1O,?,–,?,–,–,·,
Oc1ccc(Br)cc1CNc1cccc2cccnc12,–[2.29 µM],–,–,·,–,·,
CCOC(=O)C1CN(S(=O)(=O)c2ccccc2)c2cc(S(=O)(=O)CC)ccc2O1 (stereo unspecified),–,–,–,–,–,·,
COc1cccc(-c2nnc3n2N=C(c2ccc(OC)cc2OC)CS3)c1,·,–,–,–,·,·,
SMILES,L3MBTL1 inh,BLM inh,APEX1 inh,RECQ1 inh-1,WRN helicase inh,RECQ1 inh-2,others
Nc1c(S(=O)(=O)O)cc(Nc2ccc(Cl)cc2)c2c1C(=O)c1ccccc1C2=O,·,?,?,32µM,·,50µM,
Cc1cc(NC(=O)CCSc2ccccc2)ccc1Br,–,–,–,3.5µM,–,–,
O=C(CNC(=O)c1ccccc1Cl)OCc1cc(=O)n2nc(C3CC3)sc2n1,·,–,·,·,·,·,
O=S(=O)(Nc1cc(O)cc2cccnc12)c1ccc(Cl)s1,·,?,–,–,·,·,
C#Cc1ccc([C@@H]2C=C(C(=O)OCC=C)O[C@H](OCC)[C@H]2CCCO)cc1,–,–,–,–,–,·,
Nc1cc2nc3ccccc3oc-2cc1=O,?,–,–,?,–[11.6 µM],?,
